This is part of a sample that, as a whole, favours compounds with a hit. Of some 79,000 tested, about 15% had one in any assay. Calls of active or inactive are those of the source. No stated cut-off is given here; in the data, active means growth inhibition above about 70%; inactive means the rest.
Columns and labels:
[1] = NCI Yeast Anticancer Drug Screen. Data for the rad52 strain (AID 147);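 further: 0% = growth of vehicle-treated control cultures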; conditions: S. cerevisiae rad52 mutant growth inhibition, active compounds read high
How it was run: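 Inhibition of yeast growth, referenced to vehicle controls, was the measured output for a strain with defective DNA damage repair.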

[2] = NCI Yeast Anticancer Drug Screen. Data for the wt1 strain (AID 149);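 further: 0% = growth of vehicle-treated wt1 cultures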; conditions: S. cerevisiae wt1 strain (SPY 50644) growth inhibition, active compounds read high
How it was run: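 wt1 yeast, compound-treated; % growth inhibition vs vehicle control.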

[3] = NCI Yeast Anticancer Drug Screen. Data for the rad50EPP+ strain (AID 151);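 further: 0% = growth of vehicle-treated control cultures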; conditions: S. cerevisiae rad50 mutant strain, active compounds read high
How it was run: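 Genetically defined yeast (rad50EPP+, DNA damage repair alteration) is grown with compound, and inhibition of growth is expressed relative to vehicle-treated controls.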

[4] = NCI Yeast Anticancer Drug Screen. Data for the mgt1 strain (AID 153); conditions: S. cerevisiae mgt1 mutant growth inhibition, active compounds read high
How it was run: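 In the mgt1 strain, test compounds were added and growth inhibition was determined relative to vehicle-treated controls.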

[5] = NCI Yeast Anticancer Drug Screen. Data for the rad50 strain (AID 155);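 further: 0% = growth of vehicle-only cultures of the same strain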; conditions: S. cerevisiae rad50 strain growth inhibition, active compounds read high
How it was run: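 Genetically altered yeast (DNA repair pathway); compound treatment; growth inhibition vs vehicle ctrl.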

[6] = NCI Yeast Anticancer Drug Screen. Data for the mec2-1 strain (AID 157); conditions: S. cerevisiae mec2-1 strain, active compounds read high
How it was run: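 Each compound was tested on mec2-1 yeast, a strain altered in DNA damage repair or cell cycle control. Growth inhibition is reported relative to vehicle.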

[7] = NCI Yeast Anticancer Drug Screen. Data for the rad14 strain (AID 159);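 further: 0% = growth of vehicle-treated control cultures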; conditions: S. cerevisiae rad14 strain growth inhibition, active compounds read high
How it was run: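 Test compounds were applied to a repair-deficient yeast strain. Its growth was then compared with that of cultures given vehicle alone, and inhibition was expressed relative to those controls.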

[8] = NCI Yeast Anticancer Drug Screen. Data for the sgs1 mgt1 strain (AID 161);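 further: 0% = growth of cultures given vehicle only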; conditions: S. cerevisiae sgs1 mgt1 strain, active compounds read high
How it was run: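 Read-out: growth inhibition vs vehicle controls. Cells: mutant yeast strain deficient in DNA damage repair.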

[9] = NCI Yeast Anticancer Drug Screen. Data for the CLN2oe strain (AID 163);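 further: 0% = growth of vehicle-only control cultures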; conditions: S. cerevisiae CLN2oe strain, active compounds read high
How it was run: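 First, the altered yeast strain was treated with each compound; second, its growth was measured; finally, inhibition was derived by comparison with vehicle controls.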

[10] = NCI Yeast Anticancer Drug Screen. Data for the cln2 rad14 strain (AID 165);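 further: 0% = growth equal to vehicle treated cultures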; conditions: S. cerevisiae cln2 rad14 strain, active compounds read high
How it was run: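 Test compounds were added to cln2 rad14 yeast cultures; inhibition of growth was then determined by comparison with vehicle treatment.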

[11] = NCI Yeast Anticancer Drug Screen. Data for the bub3 strain (AID 167); conditions: S. cerevisiae bub3 mutant strain, active compounds read high
How it was run: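 Yeast carrying a defined mutation is treated with each compound, and growth is compared with that of vehicle-exposed cells to give inhibition.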

[12] = NCI Yeast Anticancer Drug Screen. Data for the wt2 strain (AID 169);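 further: 0% = growth of vehicle-treated yeast cultures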; conditions: S. cerevisiae wt2 strain growth inhibition, active compounds read high
How it was run: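 The panel's yeast strains carry defined changes in DNA repair or cell cycle genes. Each strain is grown with compound, and growth loss is scored relative to vehicle.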

[13] = NCI Yeast Anticancer Drug Screen. Data for the mlh1 strain (AID 171);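 further: 0% = growth of vehicle-treated control cultures of the same strain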; conditions: S. cerevisiae mlh1 strain growth inhibition, active compounds read high
How it was run: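 Inhibition values reflect reduced yeast growth in the presence of compound, referenced to vehicle controls, using a strain chosen for its alteration in DNA repair or cell cycle control.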

[14] = NCI Yeast Anticancer Drug Screen. Data for the sgs1 strain (AID 173);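 further: 0% = growth of vehicle-only control cultures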; conditions: S. cerevisiae sgs1 mutant, active compounds read high
How it was run: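 Vehicle-treated cultures served as reference for growth inhibition of a yeast strain altered in DNA damage repair or cell cycle control after compound exposure.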

[15] = NCI Yeast Anticancer Drug Screen. Data for the mlh1 rad18 strain (AID 175); conditions: S. cerevisiae mlh1 rad18 strain growth inhibition, active compounds read high
How it was run: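 Inhibition values reflect reduced growth of mutant yeast versus vehicle-treated controls following compound exposure; the mutations affect DNA damage repair.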

[16] = NCI Yeast Anticancer Drug Screen. Data for the rad18 strain (AID 177); conditions: S. cerevisiae rad18 mutant growth inhibition, active compounds read high
How it was run: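 Steps: expose repair-mutant yeast to compound; measure growth; express as inhibition relative to vehicle control.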

[17] = at 5.0 µM (retest, dose inferred, filed as 0.5)
[18] = at 50.0 µM (retest, dose inferred, filed as 5.0)

Measured: growth inhibition

Cc1ccc(I)cc1N=C=S
active: [1]; at 33.0 µM 82% | [1]; at 100.0 µM 99% | [2]; at 33.0 µM 74% | [2]; at 100.0 µM 99% | [3]; at 33.0 µM 96% | [3]; at 100.0 µM 99% | [4]; at 33.0 µM 96% | [4]; at 100.0 µM 99% | [5]; at 33.0 µM 94% | [5]; at 50.0 µM 79.1% | [5]; at 100.0 µM 99% | [6]; at 33.0 µM 82% | [6]; at 100.0 µM 99% | [7]; at 33.0 µM 94% | [7]; at 100.0 µM 99% | [8]; [18] 100% | [9]; at 100.0 µM 98% | [10]; [18] 100% | [11]; at 33.0 µM 96% | [11]; [18] 100% | [11]; at 100.0 µM 99% | [12]; at 33.0 µM 82% | [12]; at 100.0 µM 99% | [13]; at 33.0 µM 93% | [13]; at 100.0 µM 99% | [14]; at 33.0 µM 83% | [14]; at 100.0 µM 99% | [16]; at 33.0 µM 86% | [16]; at 100.0 µM 99%
inactive: [1]; at 1.2 µM -5% | [1]; at 3.7 µM 6% | [1]; at 11.0 µM 22% | [2]; at 1.2 µM -12% | [2]; at 3.7 µM -14% | [2]; at 11.0 µM -9% | [3]; at 1.2 µM 15% | [3]; at 3.7 µM 36% | [3]; at 11.0 µM 63% | [4]; at 1.2 µM 31% | [4]; at 3.7 µM 44% | [4]; at 11.0 µM 53% | [5]; at 1.2 µM 8% | [5]; at 3.7 µM 6% | [5]; [17] 32% | [5]; at 11.0 µM 25% | [5]; [18] 62% | [6]; at 1.2 µM -4% | [6]; at 3.7 µM 8% | [6]; [17] 48% | [6]; at 11.0 µM 8% | [6]; [18] 62% | [6]; at 50.0 µM 56.9% | [7]; at 1.2 µM -11% | [7]; at 3.7 µM -10% | [7]; at 11.0 µM 11% | [8]; [17] 0% | [9]; at 1.2 µM -2% | [9]; at 3.7 µM 6% | [9]; at 11.0 µM 10% | [9]; at 33.0 µM 68% | [10]; [17] 52% | [11]; at 1.2 µM 7% | [11]; at 3.7 µM 28% | [11]; [17] 7% | [11]; at 11.0 µM 37% | [12]; at 1.2 µM -21% | [12]; at 3.7 µM -12% | [12]; at 11.0 µM 4% | [13]; at 1.2 µM 28% | [13]; at 3.7 µM 28% | [13]; at 11.0 µM 44% | [14]; at 1.2 µM 6% | [14]; at 3.7 µM 2% | [14]; at 11.0 µM 18% | [15]; [17] 35% | [15]; [18] 50% | [15]; at 50.0 µM 63.1% | [16]; at 1.2 µM 10% | [16]; at 3.7 µM 24% | [16]; at 11.0 µM 41%

Source: PubChem BioAssay (NCI)
